This is part of a sample that, as a whole, favours compounds with a hit. Of some 83,000 tested, about 20% had one in any assay.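 Cells were grown in 96-well plates and exposed to the test compound at a single concentration for 48 hours; results are reported as percent growth, with values below 10 considered active.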 Unmarked numbers belong to inactive results. Calls of active or inactive are those of the source.

The experiment has as its system A549/ATCC NSCLC. The experiment is described as follows: NCI-60 one-dose screen, 48 h (100 = growth as untreated, 0 = no growth, -100 = all killed). Particulars: 10 µM unless noted. Here is the method:
Growth inhibition of the A549/ATCC human Non-Small Cell Lung tumor cell line is measured as a screen for anti-cancer activity. Cells are grown in 96 well plates and exposed to the test compound for 48 hours. Compounds are tested at a single concentration, which is 10^-5 M for most compounds. The reported endpoint is percent growth (GI% or GIPRCNT), where numbers from 0 - 100% represent growth inhibition, and numbers from -100% - 0 represent cell death. For example, a value of 40 represents 60% growth inhibition. A value of 0 means no net growth occurred over the course of the experiment. A value of -40 indicates 40% of cells at the beginning of the experiment died by the end of the experiment. A value of -100 means all cells are dead at the end of the experiment.
NCI-60 Human Tumor Cell Lines Screen was performed using the standard one-dose NCI protocol, which is described in more detail at https://dtp.cancer.gov/discovery_development/nci-60/default.htm.
Compounds with GIPRCNT values below 10 were considered active. Activity score was based on GIPRCNT using the following formula: […]
Score is 0 for GIPRCNT values of 100 or above, 50 for GIPRCNT values of 0, and 100 for GIPRCNT values of -100.
Regarding `O=C(CCl)NCCNc1nccc(Nc2ccc(S(=O)(=O)Nc3ccccn3)cc2)n1`, the growth is 56.8%.
The result for `CCC(c1cccc(Br)c1)C(C(=O)O)c1ccc(OC)cc1` (stereo not given) reads 102%; that for `c1ccc2c(c1)Oc1ccccc1C2C1c2ccccc2Oc2ccccc21`, 88.3%.
The result for `Cc1ccc(C2=NN(c3ccc(S(=O)(=O)NC(=O)NCc4ccccc4)cc3)C(c3ccc(N(C)C)cc3)C2)c(C)c1` (stereo not given) reads 22.1%.
As for `CCCCCCCC/C=C\CCCCCCCCOc1ccccc1CCOP(=O)(O)OCC[N+](C)(C)C`, the figure is 48.9%; as for `C/C(=N\NC(=O)CC#N)c1cc2cc(Cl)ccc2o1`, 111%.
Take `CC(C)C[C@H](NC(=O)Cn1ccc(NCc2ccccc2)cc1=O)B(O)O`: the growth was 40.4%.
As for `OCc1c(-c2ccccc2)nc2sccn12`, the growth is 101%.
The result for `CCN(C(=O)c1cc2ccccc2[nH]1)[C@H]1CCC[C@@H](NCc2ccc(OC)cc2)C1` reads 98.7%.
As for `Nc1c(C(=O)Nc2cccc(C(F)(F)F)c2)sc2nc3c(cc12)CCCCC3`, the figure is -18.4% (active); as for `CCN(Cc1ccc(CN(CC)C(=O)C(Cl)(Cl)Cl)cc1)C(=O)C(Cl)(Cl)Cl`, 79.2%.
The result for `Clc1nc(-c2cccnc2)nc2sc3c(c12)CCCCCC3` reads 94.8%; that for `COc1cc2c(cc1OC)C1(C)N(CC2)C(=O)OC1(C)C` (stereo not given), 102%.
`CC(Cc1nnc(SCC(=O)Nc2ccc(I)cc2)n1N)c1ccccc1` (stereo not given): the growth was 100%.
As for `Cc1cccc(NC(=O)c2sc3nc4c(cc3c2N)CCC4)c1C`, the figure is 18.6%; as for `Cc1cc(C)c(NC(=O)c2sc3nc4c(cc3c2N)CN(Cc2ccccc2)CC4)c(C)c1`, 30.3%; as for `COc1ccc(OC)c(NC(=O)c2cc(S(=O)(=O)N3CCc4ccccc43)ccc2OC)c1`, 78.9%.
As for `O=C(c1ccccc1)C(Cl)C(Cl)c1ccccc1` (stereo not given), the figure is 92.7%; as for `Cc1cc(NC(=O)COC(=O)c2sc3cc(F)ccc3c2Cl)no1`, 103%; as for `Cc1sc2nc(CSc3nnc(-c4ccco4)o3)[nH]c(=O)c2c1C`, 101%.
As for `Cn1c(-c2nonc2NC(=O)c2ccc(F)cc2)nc2ccccc21`, the figure is 98.1%; as for `CNC(C)=O`, 92.1%; as for `C=C1C(=O)O[C@H]2[C@H]1CC/C(COC(=O)NCCc1ccc(Br)cc1)=C\CC[C@@]1(C)O[C@@H]21`, 77.8%.
Regarding `COc1cccc(C2CC(=O)Nc3c2c(C)nn3-c2nc3ccccc3[nH]2)c1OC` (stereo not given), the growth is 34.4%.
The result for `O=C(/C=C/CN1CCOCC1)Nc1cc2c(Nc3ccc(F)c(Cl)c3F)ncnc2cc1OCCOC(F)F` reads 40.5%; that for `CCCCCc1c(C)[nH]c(/C=c2\[nH]/c(=C3/C=c4ccccc4=N3)cc2OC)c1C`, -21.8% (active); that for `CCCCCCOc1ccc(C2(Cl)c3ccccc3N(C)c3ccccc32)cc1`, 47.1%.
In the case of `O=C(O)C(=Cc1c2ccccc2cc2ccccc12)C(=O)O`, the growth was 92.1%.
As for `C/C1=C\CCC2(C)OC2CC2CCC(C)(O)C(CC1)C2(C)C` (stereo not given), the figure is 98%; as for `O=C(Nc1ccc(I)cc1)c1cc([N+](=O)[O-])ccc1O`, 44.1%; as for `CCN1C(=O)/C(=c2\sc3n(c2=O)C2C(NN=3)N(CC)C(=S)N2CC)c2ccccc21` (stereo not given), 106%.
Consider `COc1ccc(C2=NN(c3ccc(S(N)(=O)=O)cc3)C(c3cn(-c4ccccc4)nc3-c3ccc(Cl)cc3)C2)cc1` (stereo not given), for which the growth is 74.6%.
The result for `Nc1c(C(=O)Nc2ccccc2)sc2nc3c(cc12)CN(Cc1ccccc1)CC3` reads 54.2%; that for `CC1(C)OC2COC3(C(=O)O)OC(C)(C)OC3C2O1` (stereo not given), 95.5%; that for `COc1ccc(/C=c2\sc3n(c2=O)C2C(NN=3)N(C)C(=O)N2C)cc1` (stereo not given), 33%.
The result for `CCN1C(=S)N(CC)C2Nn3c(s/c(=C4\C(=O)N(C)c5ccccc54)c3=O)=NC21` (stereo not given) reads 50.3%; that for `CC(Br)C(OC(=O)c1ccccc1Cl)c1cc2c(cc1Br)OCO2` (stereo not given), 91.5%.
For the compound `COc1ccc(/C=C2\C(=O)N(C(=O)c3csc(NC(C)=O)n3)N=C2C)cc1`, the growth was 97.3%.
As to `Clc1ccc(-c2nc(-c3ccco3)cn3ccnc23)cc1`, the growth is -1.62% (active).
As for `COc1cc(NC(=O)CSc2nc3ccc(C)cc3c(=O)n2-c2ccccc2)cc(OC)c1OC`, the figure is 83.9%.
